Data published in PubChem BioAssay (Tox21).
Values joined by “and” are separate entries in the source; they are usually repeats but may differ in a detail not shown here. Equal entries are not always repeated. Where a structure was tested more than once in an assay, its records may differ in their call. Active and inactive are the calls of the source. Entries that show only a call come without a potency. Unless noted, calls follow the shape of the dose curve; as a rule, active = well fitted curve in the direction sought with a large enough effect in the repeat runs; inconclusive = weak or mixed curves; inactive = no such curve, though single readings can be large; an effect the other way counts as inactive or inconclusive.

Tests used:
[1] = qHTS assay for identifying genotoxic compounds that show differential cytotoxicity against isogenic chicken DT40 cell lines with known DNA damage response pathways - Rev3 mutant cell line (AID 743014); also: nearly all actives have a fitted effect of over 55% in size; also: potency is read from the fitted curve at half-maximal effect
[2] = qHTS assay for identifying genotoxic compounds that show differential cytotoxicity against isogenic chicken DT40 cell lines with known DNA damage response pathways - Rad54/Ku70 mutant cell line (AID 743015); also: nearly all actives have a fitted effect of over 60% in size; also: potency is read from the fitted curve at half-maximal effect
[3] = qHTS assay to identify small molecule antagonists of the androgen receptor (AR) signaling pathway - cell viability counter screen (AID 743033; also: nearly all actives have a fitted effect of over 45% in size; also: potency is read from the fitted curve at half-maximal effect)
[4] = target: Androgen receptor (Homo sapiens) (UniProt P10275); test: qHTS assay to identify small molecule antagonists of the androgen receptor (AR) signaling pathway (AID 743035; active = well fitted inhibition curve with a large enough effect in the signal ratio in the repeat runs, not every such curve was filed as active; inconclusive = weak or mixed curves, or effect the other way; inactive = no such curve, though single readings can be large or run the other way; the % refers to the signal ratio; also: potency is read from the fitted curve at half-maximal effect)
Androgen receptor (Homo sapiens), sequence (P10275 whole entry, looked up): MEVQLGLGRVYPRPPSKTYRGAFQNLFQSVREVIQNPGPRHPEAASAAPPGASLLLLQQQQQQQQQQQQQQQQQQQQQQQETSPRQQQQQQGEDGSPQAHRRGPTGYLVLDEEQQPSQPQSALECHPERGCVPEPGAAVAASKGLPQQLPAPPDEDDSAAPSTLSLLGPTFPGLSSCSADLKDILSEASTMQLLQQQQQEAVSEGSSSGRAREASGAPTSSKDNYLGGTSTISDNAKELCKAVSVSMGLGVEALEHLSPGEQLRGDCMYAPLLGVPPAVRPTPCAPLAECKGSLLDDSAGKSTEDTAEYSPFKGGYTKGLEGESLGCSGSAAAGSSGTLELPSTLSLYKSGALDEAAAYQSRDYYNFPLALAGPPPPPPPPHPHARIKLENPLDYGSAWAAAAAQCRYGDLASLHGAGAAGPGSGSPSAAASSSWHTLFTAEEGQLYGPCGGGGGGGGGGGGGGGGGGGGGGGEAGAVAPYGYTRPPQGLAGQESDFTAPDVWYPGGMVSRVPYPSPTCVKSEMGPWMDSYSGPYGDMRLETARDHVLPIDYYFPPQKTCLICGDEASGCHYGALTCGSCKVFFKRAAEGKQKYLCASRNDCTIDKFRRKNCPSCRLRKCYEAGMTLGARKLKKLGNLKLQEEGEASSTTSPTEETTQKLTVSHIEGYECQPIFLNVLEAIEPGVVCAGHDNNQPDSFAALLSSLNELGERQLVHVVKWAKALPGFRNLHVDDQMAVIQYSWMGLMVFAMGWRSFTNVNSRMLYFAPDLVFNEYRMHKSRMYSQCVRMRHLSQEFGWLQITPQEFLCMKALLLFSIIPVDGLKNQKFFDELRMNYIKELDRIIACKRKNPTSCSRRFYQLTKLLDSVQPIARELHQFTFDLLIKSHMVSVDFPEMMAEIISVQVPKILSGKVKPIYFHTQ
Summary of the method: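 Antagonism is scored as loss of R1881-driven beta-lactamase reporter expression in HEK293 cells carrying the reporter under a UAS element, after 16 h co-treatment at 37C and a 2 h room-temperature FRET substrate read.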

[5] = target: Androgen receptor (Homo sapiens) (UniProt P10275); test: qHTS assay to identify small molecule agonists of the androgen receptor (AR) signaling pathway using the MDA cell line (AID 743040; also: nearly all actives have a fitted effect of over 20% in size)
Summary of the method: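 Human breast carcinoma MDA-kb2 reporter cells (MMTV-luc, AR/GR elements) were treated for 16 h at 37C in 0% CO2 following a 5 h settling period. Signal was quantified by ONE-Glo luminescence.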

[6] = qHTS assay to identify small molecule antagonists of the androgen receptor (AR) signaling pathway using the MDA cell line - cell viability counter screen (AID 743041; also: nearly all actives have a fitted effect of over 45% in size; also: potency is read from the fitted curve at half-maximal effect)
Summary of the method: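 Same-well cytotoxicity was assessed by CellTiter-Fluor in MDA-kb2 AR-luc cells after 16 h of compound treatment under R1881 agonism.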

[7] = target: Androgen receptor (Homo sapiens) (UniProt P10275); test: qHTS assay to identify small molecule antagonists of the androgen receptor (AR) signaling pathway using the MDA cell line (AID 743042; also: nearly all actives have a fitted effect of over 55% in size; also: potency is read from the fitted curve at half-maximal effect)
Summary of the method: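 MDA-kb2 breast carcinoma cells carrying MMTV-luciferase (AR/GR responsive) were co-treated with compounds and the agonist R1881 for 16 h at 37C. Inhibition read as ONE-Glo luminescence; CellTiter-Fluor fluorescence measured in parallel for cytotoxicity.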

[8] = test system: thyroid hormone receptor (rat, GH3 cells); test: qHTS assay to identify small molecule agonists of the thyroid receptor (TR) signaling pathway (AID 743066; calls by dose curve)
[9] = qHTS assay to identify small molecule antagonists of the estrogen receptor alpha (ER-alpha) signaling pathway - cell viability counter screen (AID 743074; calls by dose curve;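 also: HEK293 cells carrying ER-alpha-UAS-bla reporter stimulated with 17beta-estradiol; nearly all actives have a fitted effect of over 45% in size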; also: potency is read from the fitted curve at half-maximal effect)
[10] = target: Estrogen receptor (Homo sapiens) (UniProt P03372); test: qHTS assay to identify small molecule agonists of the estrogen receptor alpha (ER-alpha) signaling pathway (AID 743075; calls by dose curve;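 also: HEK293 GripTite cells with ER-alpha and UAS-driven beta-lactamase reporter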; also: potency is read from the fitted curve at half-maximal effect)
Estrogen receptor (Homo sapiens), sequence (P03372 whole entry, looked up): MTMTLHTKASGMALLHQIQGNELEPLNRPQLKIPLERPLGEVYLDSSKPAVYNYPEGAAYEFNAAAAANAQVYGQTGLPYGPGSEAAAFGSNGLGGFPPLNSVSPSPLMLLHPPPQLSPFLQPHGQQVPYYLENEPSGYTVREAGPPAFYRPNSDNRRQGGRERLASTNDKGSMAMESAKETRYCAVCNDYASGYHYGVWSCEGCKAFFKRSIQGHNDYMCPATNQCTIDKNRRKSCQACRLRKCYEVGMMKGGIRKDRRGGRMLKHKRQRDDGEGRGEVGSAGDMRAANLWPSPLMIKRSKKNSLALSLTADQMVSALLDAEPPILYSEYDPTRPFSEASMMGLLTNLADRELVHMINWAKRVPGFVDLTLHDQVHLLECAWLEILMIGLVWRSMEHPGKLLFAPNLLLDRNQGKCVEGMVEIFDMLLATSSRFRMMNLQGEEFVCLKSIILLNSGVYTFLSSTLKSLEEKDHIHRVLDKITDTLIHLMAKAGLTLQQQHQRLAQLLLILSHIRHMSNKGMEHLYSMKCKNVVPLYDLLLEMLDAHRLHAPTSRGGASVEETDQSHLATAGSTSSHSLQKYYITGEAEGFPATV

[11] = target: Estrogen receptor (Homo sapiens) (UniProt P03372); test: qHTS assay to identify small molecule agonists of the estrogen receptor alpha (ER-alpha) signaling pathway using the BG1 cell line (AID 743079); also: nearly all actives have a fitted effect of over 20% in size; also: potency is read from the fitted curve at half-maximal effect
[12] = qHTS assay to identify small molecule antagonists of the estrogen receptor alpha (ER-alpha) signaling pathway using the BG1 cell line - cell viability counter screen (AID 743081);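 also: compound given together with 17beta-estradiol as the ER stimulus; nearly all actives have a fitted effect of over 45% in size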; also: potency is read from the fitted curve at half-maximal effect
Aromatase (Homo sapiens) = Aromatase (Homo sapiens) (UniProt P11511); test: qHTS assay to identify aromatase inhibitors (AID 743083); also: nearly all actives have a fitted effect of over 55% in size; also: potency is read from the fitted curve at half-maximal effect
Aromatase (Homo sapiens), sequence (P11511 whole entry, looked up): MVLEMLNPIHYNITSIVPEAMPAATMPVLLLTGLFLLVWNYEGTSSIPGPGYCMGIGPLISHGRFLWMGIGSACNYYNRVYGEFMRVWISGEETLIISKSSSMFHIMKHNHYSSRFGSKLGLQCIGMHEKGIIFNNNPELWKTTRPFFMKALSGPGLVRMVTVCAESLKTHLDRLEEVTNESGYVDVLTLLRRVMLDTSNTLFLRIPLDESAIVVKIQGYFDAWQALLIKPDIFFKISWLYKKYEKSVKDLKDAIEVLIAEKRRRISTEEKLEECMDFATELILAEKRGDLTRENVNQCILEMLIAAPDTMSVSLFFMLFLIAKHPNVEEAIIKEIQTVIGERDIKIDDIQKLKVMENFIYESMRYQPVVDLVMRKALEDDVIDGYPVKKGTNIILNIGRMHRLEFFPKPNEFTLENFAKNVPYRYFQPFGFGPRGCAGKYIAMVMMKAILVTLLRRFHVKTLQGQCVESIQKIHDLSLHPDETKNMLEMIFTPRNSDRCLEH

[13] = qHTS assay for identifying genotoxic compounds that show differential cytotoxicity against isogenic chicken DT40 cell lines with known DNA damage response pathways - wild type cell line (AID 743012); also: nearly all actives have a fitted effect of over 60% in size; also: potency is read from the fitted curve at half-maximal effect
Summary of the method: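 Cells (DT40 wild type, 300/well) are treated with DMSO-dissolved compounds after a ~0.5 h pre-incubation and kept 40 h at 37 C/5% CO2. Viability is then measured by CellTiter-Glo luminescence following 30 min at room temperature.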

[14] = qHTS assay to identify small molecule antagonists of the thyroid receptor (TR) signaling pathway - cell viability counter screen (AID 743064); also: nearly all actives have a fitted effect of over 50% in size; also: potency is read from the fitted curve at half-maximal effect
Summary of the method: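 Compounds were tested on GH3.TRE-Luc cells in the presence of T3 at 1 nM final. Following 23.5 h at 37 °C, cell viability was quantified by CellTiter-Fluor.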

[15] = qHTS assay to identify small molecule antagonists of the thyroid receptor (TR) signaling pathway (AID 743065); also: nearly all actives have a fitted effect of over 55% in size; also: potency is read from the fitted curve at half-maximal effect
Summary of the method: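 GH3.TRE-Luc rat pituitary cells (two TREs driving luciferase) were dosed with compound, then stimulated with 1 nM T3 (final) for 23.5 h at 37 C. ONE-Glo luminescence was the read-out, with CellTiter-Fluor fluorescence as the cytotoxicity counter-screen.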

[16] = target: Androgen receptor (Homo sapiens) (UniProt P10275); test: qHTS assay to identify small molecule agonists of the androgen receptor (AR) signaling pathway (AID 743036; active = well fitted activation curve with a large enough effect in the signal ratio in the repeat runs, with a control signal flat, not every such curve was filed as active; inconclusive = weak or mixed curves, or effect the other way; inactive = no such curve, though single readings can be large or run the other way; the % refers to the signal ratio)
Summary of the method: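 Beta-lactamase under UAS control, stably integrated in HEK293 GripTite cells, reports receptor activation. After 16 h compound treatment, cells received FRET substrate for 2 h at room temperature before fluorescence reading.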

[17] = target: Estrogen receptor (Homo sapiens) (UniProt P03372); test: qHTS assay to identify small molecule antagonists of the estrogen receptor alpha (ER-alpha) signaling pathway (AID 743069; active = well fitted curve in the direction sought with a large enough effect in the signal ratio in the repeat runs, not every such curve was filed as active; inconclusive = weak or mixed curves, or effect the other way; inactive = no such curve, though single readings can be large or run the other way; the % refers to the signal ratio)
Summary of the method: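 Reporter cells (ER-alpha-bla, HEK293 background) are conditioned overnight in stripped-serum medium (2% charcoal-stripped FBS). Compound and 17beta-estradiol exposure runs 18 hr at 37C, 5% CO2.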

[18] = qHTS assay to identify small molecule antagonists of the estrogen receptor alpha (ER-alpha) signaling pathway using the BG1 cell line (AID 743080; calls by dose curve;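 also: BG1 cells stimulated with 17beta-estradiol alongside compound; nearly all actives have a fitted effect of over 25% in size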; also: potency is read from the fitted curve at half-maximal effect)
Summary of the method: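 Luciferase inhibition measured with ONE-Glo after 30 min at RT in BG1Luc4E2 cells given test compounds and 17beta-estradiol for 21.5 h at 37 C; CellTiter-Fluor viability read in the same wells beforehand.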

Row | SMILES | Potency [1] | Potency [2] | Potency [3] | Potency [4] | Potency [5] | Potency [6] | Potency [7] | outcome [8] | Potency [9] | Potency [10] | Potency [11] | Potency [12] | Potency (Aromatase (Homo sapiens)) | Potency [13] | Potency [14] | Potency [15] | Potency [16] | Potency [17] | Potency [18]
1 | CC(=O)/C=C/c1ccc2c(c1)OCO2 | 68.9 µM (active) | 61.4 µM (active) | inactive | 12.4 µM (active) | inactive | inactive | 61.4 µM (active) | inactive | inactive | inactive | inactive | inactive | inactive |  |  |  |  |  | 
2 | O=C(CCl)C(Cl)Cl | 0.692 µM (active) |  | 6.22 µM (active) |  |  |  |  |  | 39.3 µM (active) | 13.9 µM [inconclusive] (active) | 24.6 µM (active) |  | 8.71 µM (active) | 5.5 µM (active) | 8.71 µM (active) | 12.3 µM (active) |  |  | 
3 | CNC(C)Cc1ccc2c(c1)OCO2 (stereo not given) |  |  | inactive | inactive | inactive | inactive | inactive | inactive | inactive | inactive | inactive |  | inactive | inactive | inactive | inactive | inactive | inactive | inactive
4 | O=CC(Br)(Br)Br | 24.3 µM (active) |  | 21.8 µM (active) |  |  | inactive |  | inactive |  | 21.8 µM [inconclusive] (active) |  | inactive | 10.8 µM (active) |  | 19.3 µM (active) | 19.3 µM (active) |  |  | 
5 | N#CNC#N | inactive |  | inactive |  |  | inactive |  | inactive |  |  |  | inactive | inactive | inactive |  | inactive |  |  | 
6 | CC(C)CCCCCCCOP(=O)(Oc1ccccc1)Oc1ccccc1 |  |  | inactive |  |  |  |  |  | inactive | inactive | inactive | inactive | inactive |  | 27.4 µM (active) | 30.8 µM (active) |  | inactive | inactive
7 | CCCN(CCC)CCc1c[nH]c2ccccc12 |  |  | inactive |  |  | inactive |  | inactive | inactive | inactive | inactive |  | inactive | 53.8 µM (active) | 53.8 µM (active) | 30.2 µM (active) |  |  | inactive
8 | CCC[CH2][Sn]([CH2]CCC)([CH2]CCC)[O]C(=O)c1ccccc1 | 0.154 µM (active) |  | 0.692 µM (active) |  |  | 1.93 µM (active) |  |  | 1.74 µM (active) |  |  | 1.72 µM (active) | 2.17 µM (active) | 0.243 µM (active) | 1.22 µM (active) |  |  |  | 0.344 µM (active)
9 | c1ccc(Nc2ccc3ccccc3c2)cc1 | 54.2 µM (active) | 60.8 µM (active) |  |  |  | inactive |  | inactive | inactive | inactive | 19.2 µM (active) and 9.69 µM (active) | inactive | inactive |  | 60.8 µM (active) |  |  | inactive | 
10 | CCN(CC)C(=S)[S-].CCN(CC)C(=S)[S-].[Zn+2] | 1.08 µM (active) |  | 0.344 µM (active) |  |  | 0.96 µM (active) |  |  | 4.86 µM (active) | 54.5 µM [inconclusive] (active) |  | 42.9 µM (active) | 0.096 µM (active) | 1.21 µM (active) | 5.4 µM (active) |  |  |  | 
11 | ClC1=C(Cl)[C@]2(Cl)[C@@H]3[C@@H]4C[C@@H]([C@H]5O[C@@H]45)[C@@H]3[C@@]1(Cl)C2(Cl)Cl | 14.5 µM (active) | 25.8 µM (active) |  |  |  |  |  |  |  |  |  | inactive | 34.4 µM (active) |  | 40.9 µM (active) | 30.6 µM (active) |  |  | 
12 | CC(C)C1CCC(Cc2ccc(Cl)cc2)C1(O)Cn1cncn1 (stereo not given) | 13.5 µM (active) |  | 38.5 µM (active) |  |  |  |  |  |  | inactive |  |  | 2.41 µM (active) | 19.1 µM (active) | 60.5 µM (active) | 34 µM (active) |  |  | 67.9 µM (active)
13 | C[C@H]1CC[C@@H]2[C@@H](C)[C@H]3[C@H](C[C@H]4[C@@H]5CC=C6CC(O[C@@H]7O[C@H](CO)[C@H](O)[C@H](O[C@@H]8O[C@H](CO)[C@@H](O)[C@H](O)[C@H]8O)[C@H]7O[C@H]7O[C@@H](C)[C@H](O)[C@@H](O)[C@H]7O)CC[C@]6(C)[C@H]5CC[C@]34C)N2C1 (stereo not given in full) | inactive |  | inactive |  |  |  |  | inactive | 16.9 µM (active) and inactive |  | inactive | inactive | 25.1 µM (active) | 26.6 µM (active) and inactive | 18.8 µM (active) and inactive |  |  |  | 17.8 µM (active)
14 | CCCCCCCCCCCCCCC(Br)C(=O)O (stereo not given) | 24.3 µM (active) |  | inactive |  |  | inactive |  | inactive | inactive |  | inactive | inactive | inactive |  | 43.3 µM (active) |  |  |  | 
15 | CS(=O)(=O)c1ccc(C(=O)C2C(=O)CCCC2=O)c([N+](=O)[O-])c1 | 44 µM (active) |  | inactive |  |  | inactive |  | inactive |  | inactive | inactive | inactive | inactive |  | 55.4 µM (active) | 69.8 µM (active) |  | inactive | inactive
16 | CCOCCOC(C)=O | inactive | inactive | inactive |  |  | inactive |  | inactive |  | inactive | inactive |  | inactive |  |  | inactive |  | inactive | inactive
17 | CC(C)[C@H](C(=O)O[C@H](C#N)c1cccc(Oc2ccccc2)c1)c1ccc(Cl)cc1 | 43.2 µM (active) |  | inactive |  |  | inactive |  | inactive | inactive |  |  | inactive | inactive | 43.2 µM (active) | inactive |  |  |  | 
